# Cycloheximide cs: Cycloheximide Counterscreen for Small Molecule Inhibitors of Shiga Toxin | cell reporter, cycloheximide protein synthesis inhibition counterscreen | max response, % | 12% of 300,000 active; in the data active means max response mostly above about 13%, no sharp cut-off; inactive means mostly below about 14%; further: read at 38.3 µM for the half of the compounds with a filed dose
# Sm TGR block: qHTS Assay for the Inhibitors of Schistosoma Mansoni Peroxiredoxins; Schistosoma mansoni thioredoxin glutathione reductase (TGR), Q962Y6; AID 485364, 2010; purified TGR, DTNB reduction, TNB absorbance 405 nm; Potency, µM (highest dose often 114 µM), most hits filed as inhibitors; 3% of 360,000 active; active means well fitted inhibition curve with a large enough effect; inconclusive means small, poorly fitted or top-dose-only effect; inactive means no such curve, though single readings can be large or run the other way; further: nearly all actives have a fitted effect of over 60% in size
#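 First, TGR (20 nM dispensed) and NADPH were mixed with compound. Second, a 15 min room-temperature incubation followed. Third, further NADPH and then DTNB were added to start the reaction. Finally, TNB absorbance was monitored kinetically.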
# Shiga toxin inh: A qHTS for Small Molecule Inhibitors of Shiga Toxin. 9.2% of 290,000 active. Vero cells, Shiga toxin protein synthesis inhibition reporter. inhibition, % at 38.7 µM; in the data active means inhibition mostly above about 28%, no sharp cut-off; inactive means mostly below about 43%
# FMDV inh: High Throughput Screening for Foot and Mouth Disease Virus Antivirals; FMDV antiviral cell-based qHTS; Potency, µM (titrated, usually from 57.9 µM), actives largely listed as inhibitors; 1.2% of 410,000 active; AID 1159524, 2015; calls by dose curve; tested in HEK293T cells; further: read-out not given here; nearly all actives have a fitted effect of over 45% in size
# Numbers stand for hits; 0 = inactive; ? = inconclusive; - = no result shown; + = active, no number; ! = not confirmed by another sample. Shown are actives, neighbours in structure and some others; about 12% of the full set was active somewhere.
SMILES,Cycloheximide cs,Sm TGR block,Shiga toxin inh,FMDV inh
CCN(CC)CCC(c1ccc(N(C)C)cc1)c1c(OC)cc(OC)c2c1OC(=O)CC2c1ccc(OC)cc1 (centres undefined),0,-,0,-
O=C(NC(=S)Nc1ccc2oc(=O)ccc2c1)c1ccco1,19,?,53,0
CCc1cccc(NC(=O)C(CC(C)C)NS(=O)(=O)c2ccc3c(c2)oc(=O)n3C)c1 (centres undefined),-,0,-,0
CCNC(=O)/C(C#N)=C/c1c(N2CCN(c3ccccc3)CC2)nc2ccccn2c1=O,29,0,44,0
O=C(CCCOc1ccc(Cl)cc1Cl)N1CCN(c2ccccn2)CC1,0,0,0,0
COc1ccc([C@]23Cc4ccccc4C(O2)C2=C(O3)C(=O)c3ccccc3C2=O)cc1,19,7.1µM,0,-
COc1ccc(C(=O)O/N=C(\N)c2ccccc2)cc1OC,44,0,91,0
Cc1cc(C)n(-c2nc3ccccc3c(=O)n2OCc2ccc(F)cc2)n1,18.5,0,0,0
O=C(/C=C/c1ccco1)NCc1ccccn1,0,3.5µM,0,0
CCOc1ccc(-c2csc(-c3nc(-c4ccc(Br)s4)cs3)n2)cc1,-,0,-,0
COc1cc2c(cc1NC(=O)c1ccccc1C)n(C)c(=O)n2C,-,0,-,0
COc1ccc(N2CCN(c3cc(C)c4ccc(O)cc4n3)CC2)cc1,0,0,0,0
CC(=O)c1c(C)[nH]c(C(=O)OCCCCN2C(=O)c3ccccc3C2=O)c1C,0,0,0,13µM
O=C(CSc1nnnn1C1CCCCC1)Nc1ccccc1F,0,-,0,0
COc1cccc(CNC(=O)CCc2c(C)nc3c(c(C)nn3-c3ccc(C)c(C)c3)c2C)c1,-,0,-,0
Cc1ccc2c(C)c(C(=O)NCCN3CCCC(O)C3)oc2c1C (centres undefined),0,0,0,0
CCn1c(SCC(=O)Nc2ccc3c(c2)OCCO3)nnc1-c1c[nH]c2ccccc12,12,0,0,0
COc1cc(=O)n2c(c1C(=O)N(C)Cc1ccsc1)CCN(Cc1c(C)nn(C)c1Cl)CC2,-,-,-,0
CC(C)(C)OC(=O)NCCC(=O)N/N=C/c1ccc2ncccc2c1,0,0,0,0
Cc1nc(Cl)sc1C(=O)Nc1ccc2ccccc2c1,66,0,192,0
CCCCn1c(=O)[nH]c2c(oc3ccccc32)c1=O,0,0,0,0
CC1CN(C(=O)c2cccc(COc3ccccc3Cl)c2)CC(C)O1 (centres undefined),40,0,135,0
C/C(=N\NC(=O)c1nonc1N)c1cccs1,23,0,+,0
COc1ccc(N=Nc2nc3ccc(Br)cc3n2C)cc1,40,?,70,0
CN1CCN(c2ccc(NC(=O)c3sc4ccccc4c3Cl)cc2)CC1,43,0,82,0
SMILES,Cycloheximide cs,Sm TGR block,Shiga toxin inh,FMDV inh
O=C(Nc1ccc(N2CCOCC2)c(Cl)c1)c1cccc(F)c1,43.5,0,118.6,0
CCOC(=O)/C=C1\CN(C(C)c2ccccc2)S(=O)(=O)c2ccccc21 (centres undefined),0,28.2µM,0,0
Cc1ccc(C)c(N2CCN(C(=O)C3CCN(c4nc(-c5ccc(C(C)C)cc5)no4)CC3)CC2)c1,-,0,-,?
CCCn1c(C)cc(C(=O)COc2ccc(-c3nnco3)cc2)c1C,42,0,67,0
C#CCOCCOCCOCCNc1nc(N2CCN(C(=O)[C@H](Cc3ccc(O)cc3)n3cc([C@@H](N)CC(C)C)nn3)CC2)nc(N2CCN(C(=O)[C@H](Cc3ccc(O)cc3)n3cc([C@@H](N)CC(C)C)nn3)CC2)n1,0,17.8µM,0,-
Oc1ccc2ccccc2c1C=Nc1cc(C(F)(F)F)ccc1N1CCCC1,0,0,50.8,0
COc1cccc(OC)c1C(=O)Nc1nc2cc3c(cc2s1)OCO3,0,0,0,0
COc1ccc(C2=CC3=C(Br)C(=O)C(C)(OC(=O)C4CCCC4)C(=O)C3=CO2)cc1 (centres undefined),0,7.1µM,0,0
CCOc1ccc(CCNC(=O)CCN2N=C(c3ccc(OC)cc3)CCC2=O)cc1OCC,-,0,-,0
Cn1ncc2c(Nc3cc(C(F)(F)F)ccc3Cl)ncnc21,-,0,-,0
NC(=O)Cc1nc(-c2ccc(Br)cc2)cs1,0,0,37,0
Cc1cc(Cl)ccc1OC(C)C(=O)N1CCCN(C(=O)C(C)Oc2ccc(Cl)cc2C)CC1 (centres undefined),0,0,0,28µM
COCCn1c(SCc2cccnc2)nnc1-c1ccco1,0,28.2µM,0,0
CC1CCCN(C(=O)c2sc3cc([N+](=O)[O-])ccc3c2Cl)C1 (centres undefined),32,0,85,0
CCCCn1c(-c2ccc(Cl)c(Cl)c2)nc2cc3[nH]c(=O)c(C(C)C)nc3cc21,0,0,0,0
O=C(Cn1cc(C(=O)COc2ccccc2)c2ccccc21)NCc1ccco1,25,40µM,52,0
COc1ccc(/C=C/C(=O)NC(C)C)cc1Br,13.2,0,0,0
CCc1nc2ccc(C(=O)NCc3ccc(SC)cc3)cc2nc1CC,-,0,-,0
CC(=O)N(C)c1ccc(NS(=O)(=O)Cc2ccccc2)cc1,27,0,63,0
Cc1ccc2oc(-c3cccc(NC(=O)c4sc5c([N+](=O)[O-])cccc5c4Cl)c3)nc2c1,-,0,-,0
O=C(NCCCN1CCOCC1)C1CCC(=O)N1CCc1ccccc1 (centres undefined),0,89µM,0,0
COc1ccc(C(=O)N2CCCC(c3nc(-c4ccc(OC)c(OC)c4)no3)C2)c(OC)c1 (centres undefined),0,0,0,?
O=C1c2ccccc2-c2onc3ccc(N4CCCC4)c1c23,0,18µM,0,0
Cc1[nH]c2ccccc2c1C(=O)CSc1ccccc1,28,0,0,0
CCOC(=O)c1sc(NC(=O)CCc2ccccc2)nc1C,0,0,0,0
SMILES,Cycloheximide cs,Sm TGR block,Shiga toxin inh,FMDV inh
CCN(CC)CC(=O)Nc1ccc2c(c1)Nc1ccccc1CC2,21,0,33,0
CCN(Cc1ccncc1)C(=O)c1cc(COc2ccc(C)c(C)c2)on1,0,0,0,0
COC(=O)c1sccc1-c1ccc(C(=O)Nc2cccnc2)o1,39,0,127,0
COc1cc(NC(=O)c2cnc(NCc3ccccc3)nc2C)cc(OC)c1OC,0,0,0,0
Cc1cccc(CNc2cc(-c3ccc(C(=O)N(C)C)cc3)ncn2)c1,-,-,-,0
CCOc1ccccc1C(=O)N1CC(=O)Nc2ccc(C)cc2C1c1ccccc1 (centres undefined),-,0,-,0
COCCNC(=O)C(=O)Nc1ccc(Cl)cc1C,32,0,54,0
CCOC(=O)c1ccc(NC(=O)CCC(=O)N2Cc3ccccc3Oc3ncccc32)cc1,-,0,-,0
COc1ccc(CNC(=O)C2CCN(C(=O)c3ccc(-c4ccccc4)cc3)CC2)cc1,0,0,0,?
CCc1nnc(NC(=O)c2cc(-c3ccco3)nc3ccccc23)s1,0,16µM,0,0
COc1ccccc1C(=O)/C=C/c1ccc(N2CCCCC2)c([N+](=O)[O-])c1,62,0,99,35µM
CCN(CC)S(=O)(=O)c1cccc(C(=O)N/N=C(\C)c2cccs2)c1,31,0,74,0

# Screening data from PubChem.
